FECH inh: inhibitors of human ferrochelatase; P22830; calls only at 10 µM (by protocol); hit rate 3.3% among 20,000; purified FECH, Ni-mesoporphyrin absorbance 550 nm; AID 1671448;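 active means enzyme reaction rate more than 3 SD below the solvent-only control wells on the same plate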;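 further: lower slope than DMSO wells means FECH inhibition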
Target sequence (P22830 whole entry, looked up): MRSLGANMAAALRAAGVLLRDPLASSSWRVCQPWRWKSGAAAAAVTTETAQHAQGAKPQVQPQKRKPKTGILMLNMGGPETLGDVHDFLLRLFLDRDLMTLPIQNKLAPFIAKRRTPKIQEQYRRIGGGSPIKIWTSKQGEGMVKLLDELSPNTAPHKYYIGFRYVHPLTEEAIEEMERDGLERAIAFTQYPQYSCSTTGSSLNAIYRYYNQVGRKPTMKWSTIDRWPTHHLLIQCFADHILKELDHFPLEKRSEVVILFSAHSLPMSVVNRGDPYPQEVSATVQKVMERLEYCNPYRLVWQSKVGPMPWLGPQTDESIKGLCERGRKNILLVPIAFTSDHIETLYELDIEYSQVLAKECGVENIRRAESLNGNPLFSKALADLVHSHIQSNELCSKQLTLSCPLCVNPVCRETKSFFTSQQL
Active calls of the source: *; i = inactive; + = active, no number. Shown is part of a subset that was picked to be rich in hits.

SMILES	FECH inh
COc1ccccc1Cn1c(CNS(=O)(=O)c2ccc(F)cc2)nc2cccnc21	i
CC(C)Cn1c(CNS(C)(=O)=O)nc2cccnc21	+
CC(C)CCNC(=O)c1nc[nH]c1C(=O)NCc1cccc(C(F)(F)F)c1	i
COc1ccc(N2C(=O)CCS2(=O)=O)cc1S(=O)(=O)Nc1ccccc1C(F)(F)F	i
Cc1ccccc1-c1nc2nc(CNc3ccc(F)cc3)cc(=O)n2[nH]1	+
c1ccc(-c2nc[nH]c2-c2cccn2-c2ccccn2)cc1	i
CCc1ccccc1NCc1cc(=O)n2[nH]c(NCc3ccc(F)cc3)nc2n1	i
COc1ccc(CCC(=O)Nc2cc(C)nn2-c2ncnc3c2cnn3-c2ccc(Cl)cc2)cc1	i
O=S1(=O)N(Cc2ccc(Cl)cc2)CCCN1Cc1cccc(C(F)(F)F)c1	i
CCOC(=O)c1ccccc1NC(=O)CN1CCN(Cc2ccccc2Cl)S1(=O)=O	i
CCC(C)NC(=O)Cn1c(=O)n(Cc2ccc(C(=O)NC)cc2)c(=O)c2cc(OC)c(OC)cc21 (stereo not given)	+
CN1CC(=O)N(CC(=O)Nc2ccc(F)c(F)c2)c2ccccc2C1=O	i
COc1ccc(-c2ncc3c(=O)n(CCOc4ccccc4)c(=O)n(C)c3n2)cc1	i
Cc1ccc(C2=CC(c3ccc(F)cc3)n3nc(NS(=O)(=O)c4ccccc4)nc3N2)cc1 (stereo not given)	i
CN(C)c1ncc(-c2nccn2Cc2cccc(-n3cccn3)c2)cn1	i
Cc1ccc(Cl)cc1NCc1cc(=O)n2[nH]c(NCc3ccc(F)cc3)nc2n1	i
O=C(NCC(c1ccc(F)cc1)N1CCCC1)c1cn(-c2ccccc2)nn1 (stereo not given)	i
O=C1c2cccnc2CN1C(CCn1cncn1)c1ccccc1 (stereo not given)	i
CCOc1ccc(C(=O)Nc2ccc(Nc3nc(C)cc(Nc4ccc(OC)cc4)n3)cc2)cc1	i
CCn1c(=O)n(Cc2cccc(C)c2)c(=O)c2cnc(-c3ccc(Cl)cc3)nc21	i
CC(C)(C)CN1CCCC2(CCN(C(=O)c3ccc4n[nH]nc4c3)C2)C1=O (stereo not given)	i
O=C(NCc1ccccc1Cl)c1nc(N2CCOCC2)c2oc3ccccc3c2n1	i
O=C(NC1CC(=O)N(CCc2ccc(F)cc2)C1)c1n[nH]c2c1CCC2 (stereo not given)	i
Cc1ccc2c(c1)C(CC(=O)N(CCCO)Cc1ccc(C)s1)C(=O)N2 (stereo not given)	i
CCCC(C)CN1CCC(n2cc(-c3ccccc3)nn2)CC1 (stereo not given)	i
SMILES	FECH inh
O=C(NCCc1cnc[nH]1)c1ccc(CN2C(=O)CCn3nccc32)cc1	i
CCN(CC)S(=O)(=O)c1ccc2c(c1)NC(=O)CC(=O)N2	i
Cc1ccc(S(=O)(=O)NCc2nc3cccnc3n2C2CCCC2)cc1	+
CN1CC(=O)N(CC(=O)Nc2cccc(-c3ccno3)c2)c2ccccc2C1=O	i
O=C(NCCc1ccccc1Cl)c1cccc2ccnn12	i
CCOc1ccc(S(=O)(=O)N2CCN(c3cc(-c4ccc(OC)cc4)ncn3)CC2)cc1	i
Cc1cccc(-n2c(CN3CCN(S(=O)(=O)c4cc(C)c(C)cc4C)CC3)nc3cccnc32)c1	i
Cc1nc2c(c(NCCc3csc(-c4cccnc4)n3)n1)CCNC2	i
O=C(CCc1c[nH]c2ccccc12)N1CCC(Nc2ncccn2)CC1	i
CCc1ccc(C2=C(C)C(=O)N(CC(=O)NCc3cccs3)S2(=O)=O)cc1	i
CCC(Nc1nc(C)nc2c1cnn2C)c1ncnn1CC (stereo not given)	i
Cc1ccc(NCc2cc(=O)n3[nH]c(-c4ccc(C(C)(C)C)cc4)nc3n2)cc1C	i
Cc1ccc(C2(O)CCN(C(=O)Cc3ccccc3C)CC2)nc1	i
COc1ccc(NC(=O)CN2CCN(Cc3cccc(C)c3)S2(=O)=O)cc1	+
CCc1ccccc1NCc1cc(=O)n2[nH]c(-c3ccc(C(C)(C)C)cc3)nc2n1	+
Cc1cccc(N2CCN(C(=O)c3nc4ccccc4n(C)c3=O)CC2C)c1 (stereo not given)	+
O=C(Nc1nc2n(n1)C(c1ccc(F)cc1)C=C(c1ccc(Cl)cc1)N2)c1ccc(F)cc1 (stereo not given)	i
CCc1ccc(CN(Cc2ccsc2)Cc2ccco2)nc1	i
Cc1cc(C)n(-c2cccc(CN3CCCN(C)C4(CCN(C)CC4)C3)c2)n1	i
CN1CCN(C)C2(CCN(C(=O)c3c(O)ccc4ccccc34)CC2)C1	i
CC1CCCCN1S(=O)(=O)c1ccc2c(c1)NC(=O)CC(=O)N2 (stereo not given)	i
CC(C)(C)CNC(=O)c1[nH]cnc1C(=O)NC1CCC(O)CC1 (stereo not given)	i
Cc1ccc(Nc2nc(N(C)C)nc3c2cnn3-c2ccccc2)cc1C	i
Cc1cccc(N(Cc2nc3nc(C)cc(C)n3n2)C(=O)c2cccc(Cl)c2)c1	+
COc1ccc(NS(=O)(=O)c2ccc(N)c(S(N)(=O)=O)c2)cc1	+
SMILES	FECH inh
CC(C)C(C)N(Cc1ccco1)C(=O)c1ccc2nc[nH]c2c1 (stereo not given)	i
O=c1c2c(nc3nc(CNc4ccccc4)[nH]n13)CCC2	+
Cc1ccccc1C1(O)CCN(Cc2ccnc(C(C)C)n2)C1 (stereo not given)	i
CNC(=O)c1[nH]cnc1C(=O)NCc1ccccc1	+
CCCc1c(C)nc2ncnn2c1Sc1ccccc1NC(=O)c1cccc(Cl)c1	i
C=CCn1cc(CN2CCC(Oc3ncccn3)CC2)c(C)n1	i
O=C(c1ccc2nc[nH]c2c1)N1CCC(N2CCCC(C(=O)N3CCCC3)C2)CC1 (stereo not given)	i
Cc1ccc(CN2CCCN(CC(=O)Nc3ccc(F)cc3)S2(=O)=O)cc1	i
COc1ccccc1-n1nc(C(C)C)nc1Cc1cc(C)no1	i
O=C(O)C1(Cc2ccccc2C(F)(F)F)CCN(c2ncccn2)CC1	i
CC(C)(C)NC(=O)CSc1nc(-c2ccc3c(c2)OCO3)nc2cc(=O)[nH]n12	i
Cc1ccc(NC(=O)CSc2cc(Oc3cc(C)cc(C)c3)ncn2)cc1	+
CCCc1c(C)nc2ncnn2c1Sc1ccc(NC(=O)c2ccc(OC)c(OC)c2)cc1	+
CC(=O)Nc1cccc(-c2cnn(Cc3ccccc3)c2)c1	i
Cc1ccc(S(=O)(=O)NCc2nc3cccnc3n2CC(C)C)cc1Cl	i
CCOc1ccccc1NCc1nc2nc(C(C)C)cc(=O)n2[nH]1	i
O=C(CN1c2ccc(F)cc2-c2ccccc2S1(=O)=O)Nc1ccccc1Oc1ccccc1	+
Cc1ccccc1NCc1cc(=O)n2[nH]c(-c3ccc(C(C)(C)C)cc3)nc2n1	+
O=C(c1ccc(N2CCOC(c3ccc(Cl)cc3)C2)nc1)N1CCCC1 (stereo not given)	i
Cc1cc(C)c2ncn(CCC(C)O)c(=O)c2c1 (stereo not given)	i
COc1ccc(NCc2cc(=O)n3[nH]c(-c4ccc(C(C)(C)C)cc4)nc3n2)c(OC)c1	i
Cc1ccccc1-c1nc2nc(CNc3cccc(Cl)c3)cc(=O)n2[nH]1	i
CCCc1c(C)nc2ncnn2c1Sc1ccc(NC(=O)c2ccc(F)cc2)cc1	i
O=c1c2c(nc3nc(CNc4ccc(F)cc4)[nH]n13)CCC2	+
Cc1cc(C)n2nc(CN(c3cccc(Cl)c3)S(=O)(=O)c3ccccc3)nc2n1	i
Cc1ccn2c(=O)cc(COc3cccc(NC(=O)c4ccccc4C)c3)nc2c1	i
Cc1ccc(NC(=O)c2nc3ccccc3n(C)c2=O)c(C)c1	i
COc1ccccc1NC(=O)CN1CCN(Cc2ccc(F)cc2Cl)S1(=O)=O	i
